# Bioassay records deposited in PubChem BioAssay by National Center for Advancing Translational Sciences (NCATS).
# An excerpt weighted towards active compounds, which were near 1.6% of everything screened.
# p53ts 39C kill = cytotoxicity in p53ts cells at nonpermissive temperature | H1299-p53A138V viability at 39C, ATP luminescence, 24 h | Potency, µM (top dose mostly 46.1 µM), inactives show top-dose activity change, negative = cell killing, hits mostly cytotoxic | 1.5% of 130,000 active; also: % is scaled to controls: 0 for no effect and ±100 for the full control effect; nearly all actives have a fitted effect of over 55% in size
# Peg3 imprint = inducers of genomic imprint erasure in mouse ES cells; mouse ES Peg3-LacZ reporter, beta-gal luminescence, 40 h; 0.02% of 110,000 active; AID 1948; Potency, µM (highest dose often 60.7 µM), for the others: at the highest dose activity change, positive = activation, hits mostly activators
#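 Imprint erasure is scored as LacZ activity from the silenced maternal Peg3 allele in feeder-free female ES cells cultured 40 h with LIF. Luminescence is normalized to in-plate negative controls and fitted to the Hill equation.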
# p53ts 32C tox = kills p53ts cells at the permissive temperature; Potency, µM (titrated, usually from 46.1 µM), inactives show at the highest dose activity change, negative = cytotoxicity, usual class: cytotoxic; AID 924; 0.93% of 130,000 active; H1299-p53A138V at 32C, ATP luminescence viability, 24 h;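 also: 0% = DMSO and -100% = full killing by reference compound; nearly all actives have a fitted effect of over 55% in size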
#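 Viability by ATPlite luminescence after 24 h compound treatment (up to 46 uM) at the permissive 32C. Cells are H1299 carrying p53 A138V. Scale runs from DMSO basal to 100 uM tamoxifen as full kill; AC50 from Hill fits.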
# The depositor's hits bear a star; ? = inconclusive; · = no result given; ! = not active in a repeat; [ ] = remark or other dose. Calls follow the shape of the dose curve; as a rule, active = well fitted curve in the direction sought with a large enough effect; inconclusive = small, poorly fitted or top-dose-only effect, or another doubt; inactive = no such curve, though single readings can be large; an effect the other way counts as inactive or inconclusive. Potency is read from the fitted curve at half-maximal effect.
SMILES,p53ts 39C kill,Peg3 imprint,p53ts 32C tox
CCn1c(C)nc2cc(-c3nc4n(n3)Cc3ccccc3-4)ccc21,0.4µM*,-97%,0.32µM*
O=S1(=O)c2ccccc2N(Cc2cccc(Cl)c2)c2ccccc21,-13%,-12%[10.9 µM],9%
O=C(c1cc2ccccc2o1)N1CCCCCC1,0%,-51%,-4%
NCCc1ccc(O)c(O)c1,?,-41%,13µM*!
Cc1ccn2cc(C(=O)Nc3ccccc3N3CCOCC3)nc2c1,-14%,-9%,-1%
CCCN(CCC)CCNC(=O)c1cc2c(-c3ccc(Cl)cc3)nn(C)c2s1,13µM*,-14%[10.9 µM],-24%
N#CC(=C1CCCC1)c1nc(-c2ccccc2O)cs1,13µM*,-75%,10µM*
C=CCN1C(=O)C2C(C(=O)NCc3ccccc3)C3(C)C=CC2(O3)C1C(=O)NC(C)(C)C (centres undefined),-1%,10µM*,10%
COCCn1c(C)cc(C(=O)CSc2nnc(C)s2)c1C,13µM*,-91%,13µM*
CCCSc1ncc(Cl)c(C(=O)Nc2ccc(S(=O)(=O)N(C)c3ccccc3)cc2)n1,8%,-12%[10.9 µM],0%
O=C(NCc1ccccc1Cl)c1cccc(C(F)(F)F)c1,16µM*,·,-25%
COc1ccc(CCNc2oc(COc3cccc(C)c3)nc2C#N)cc1OC,-5%,14%[10.9 µM],4%
CN(C)c1nc(-c2ccccc2C(F)(F)F)nc2ccccc12,-11%,-13%,15%
Cc1cccn2cc(-c3ccc(F)cc3)nc12,?,-82%,?
CCC(=O)Nc1ccc2c(c1)nc1n2CCSC1,8%,-6%,-11%
Cc1ccc2oc(-c3ccc(NC(=O)CCC(=O)O)cc3)nc2c1,16µM*,-18%[10.9 µM],?
CCC1CCCCN1S(=O)(=O)c1ccc(C(=O)Nc2nnc(-c3cccs3)o2)cc1 (centres undefined),16µM*,-26%,2%
Cc1ccccc1NC(=O)C1CCN(S(=O)(=O)c2ccccc2)CC1,1%,-19%[10.9 µM],-1%
Cc1ccc(O)c(NC(=O)c2cc(-c3ccc4c(c3)OCO4)on2)c1,?,-43%[10.9 µM],?
O=C(NCCc1nc2ccccc2n1CCCOc1ccc(Cl)cc1)C1CCCCC1,16µM*,-5%[10.9 µM],?
O=C(/C=C/c1ccc(OCc2ccccc2)cc1)c1cccs1,4%,-19%,?
COCCn1c(C)cc(C(=O)CSc2n[nH]c(N)n2)c1C,4%,-10%,-2%
COC(=O)c1ccc(CSc2nc(N)cc(N)n2)cc1,?,-20%,13µM*
COc1ccc(NC(=O)CCS(=O)(=O)c2nc(-c3ccc4c(c3)OCO4)cc(C(F)(F)F)n2)cc1OC,33%,-2%[10.9 µM],?
COc1ccc(C)cc1NC(=O)CSc1nc(=O)n(Cc2ccncc2)c2c1CCC2,8%,-9%[10.9 µM],-5%
SMILES,p53ts 39C kill,Peg3 imprint,p53ts 32C tox
CCOc1ccc(-c2cc(C(=O)NCc3ccccc3)c3c(-c4ccc(CC)cc4)[nH]nc3n2)cc1,0%,5%[10.9 µM],1%
O=C(NCCc1ccccc1Cl)c1ccc2c(c1)nc1n2CCOC1,4µM*,-19%[10.9 µM],16µM*
COc1cccc(NC(=O)Nc2cc(-c3cn4cccnc4n3)ccc2OC)c1,10µM*,-12%[10.9 µM],10µM*
COc1cc(C(=O)NC(c2ccccc2Cl)c2cc(Cl)c3cccnc3c2O)cc(OC)c1OC (centres undefined),?,-34%[10.9 µM],?
Cc1[nH]n(-c2ccccc2)c(=O)c1/C=N/c1ccccn1,?,-38%,?
Clc1ccc(OCc2nc(-c3ccncc3)no2)c(Br)c1,?,-28%,?
CNS(=O)(=O)c1ccc(NC(=O)c2cnn3c(C(F)F)cc(-c4ccccc4)nc23)cc1,13µM*,6%[10.9 µM],6%
c1ccc2c(c1)Cc1cc3ccccc3nc1-2,13µM*,-89%,7.9µM*
O=c1c2cc3c(nc2ncn1Cc1ccccc1F)CCCC3,-12%,-6%[10.9 µM],?
CCOc1ccc(CN(CCc2ccc3c(c2)OCO3)Cc2cc(OC)cc(OC)c2)cc1,-22%,-9%[10.9 µM],-13%
Cc1ccc(C(=O)O)cc1Nc1nc2ccccc2n2nnnc12,7%,29%[10.9 µM],-9%
O=C(CCC(=O)N1CCSc2ccccc21)NCc1ccccc1Cl,6%,-11%[10.9 µM],5%
Cc1ccc2c(=O)cc(C(=O)Nc3sc4c(c3C(=O)NCc3ccccc3)CCCC4)oc2c1C,16%,-37%[10.9 µM],5%
Cc1nc2c(-c3ccccc3)c(C)nn2c(N)c1-c1ccccc1,?,·,11µM*
CCOC(=O)c1c(C)sc(-c2c(-c3ccc4c(c3)OCCO4)[nH]c3c2c(=O)[nH]c(=O)n3C)c1O,-14%,-5%[10.9 µM],13%
Cc1ccc(C(=O)Oc2c(S(=O)(=O)c3ccccc3)c(C)nn2-c2ccccc2)cc1,-4%,-3%[10.9 µM],10%
CC(C)C(=O)Nc1ccc2c(c1)nc1n2CCSC1,-7%,-10%,-18%
Cc1cccc2c1N(CCOc1ccc(C(C)(C)C)cc1)C(=O)C2=O,4%,·,·
COc1cccc(C2C(C(N)=O)=C(C)Nc3ncnn32)c1 (centres undefined),5%,-10%[10.9 µM],-11%
Cc1ccc(Nc2nnc(SCC(=O)Nc3ncc(C(F)(F)F)cc3Cl)s2)cc1,17%,·,·
Cc1ccc(Cn2c(C)c3cnn(CC(=O)N4CCN(c5cc(C)ccc5C)CC4)c(=O)c3c2C)cc1,-11%,-20%[10.9 µM],10%
O=C(CCC(=O)N1CC2CCCN2c2ccccc21)NCc1ccccc1 (centres undefined),-13%,6%[10.9 µM],4%
CCCCNC(=O)CCCN1C(=O)c2ccccc2Sc2ncccc21,-19%,-8%[10.9 µM],8%
CN(C)C(=O)c1ccc(-c2cncnc2N2CCNCC2)cc1,3%,8%,1%
CCCCCCN,1%,-6%,-7%[1.84 µM]
SMILES,p53ts 39C kill,Peg3 imprint,p53ts 32C tox
Cc1c(C(=O)Nc2cccc(Cl)c2)oc2ccc(S(=O)(=O)N(C)C3CCCCC3)cc12,-17%,-18%[10.9 µM],8%
CCN(CC)c1ccc2cc(C(N)=O)c(=O)oc2c1,-6%,·,-10%
CN(c1ccccc1C(=O)Nc1ccc2c(c1)OCO2)S(C)(=O)=O,9%,10%,3%
CCc1ccc(NS(=O)(=O)c2ccc3oc(=O)c4ncn(CC)c4c3c2)cc1,13µM*,-4%[10.9 µM],?
Cc1nnc(SCc2cc(=O)n3c(C)cccc3n2)s1,-9%,9%[10.9 µM],6%
O=C(Nc1ccc2c(c1)OCO2)c1cc(C2CC2)on1,?,-43%,?
CCS(=O)(=O)c1ncc(Cl)c(C(=O)Nc2c(C(=O)Nc3cccc(C)c3)oc3ccccc23)n1,20µM*,-37%[10.9 µM],?
O=C(CSc1cn(CC(=O)N2CCCC2)c2ccccc12)Nc1ccc(Cl)cc1,13µM*,-15%[10.9 µM],-4%
